Reference: the emibetuzumab library of Makowski et al. (2022)
Some of the results follow. The true hit rate is not given.

B1: VH:VL chains; a variant is named by its letters at X, in order (parent)
chain 1: QVQLVQSGAEVKKPGASVKVSCKASGYTFTDYXMHWVRQAPGQGLEWMGXVNPNXXXTTYNQKFEGRVTMTTDTSTSTAYMELRSLRSDDTAVYYCARXNXLDXWGQGTTVTVSS
chain 2: DIQMTQSPSSLSASVGDRVTITCSVSSSVSSIYLHWYQQKPGKAPKLLIYSTSNLASGVPSRFSGSGSGTDFTLTISSLQPEDFATYYCQVYSGYPLTFGGGTKVEIK

Variants of: B1
Assay: yeast display scFab, FACS + sequencing
Settings: with MET
Outline: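 Antigen binding was called positive for sequences present in both antigen-positive samples and negative for those present only in the input. These calls came from deep sequencing, in two replicates, of round-3 sorted and input populations from a heavy-chain CDR mutant scFab yeast surface library. The library was first enriched twice magnetically on HGFR-Fc-coated Protein A beads and then by FACS, gating the top 50% antigen-positive cells after 3 h labelling at room temperature with 1 nM HGFR-Fc plus anti-Myc in PBSB with 1% milk.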

| Variant | antigen binding call |
| --- | --- |
| VAAAGAAV | no binding |
| DKKEDSAD | no binding |
| YKTRGSAD | binds |
| DKTGDSAD | binds |
| DKEGGSAD | no binding |
| YKTRSSAD | binds |
| YKTRGSLD | binds |
| VKKESDSY | no binding |
| YAREDDGA | no binding |
| YRRGTSVD | binds |
| ARRGGSVD | no binding |
| YRRGGSVD | binds |
| DATGGDWA | no binding |
| YRRRGFGA | binds |
| YARRGDGA | no binding |
| YRRRGVGA | binds |
| YRRRGSGA | binds |
| YRRRGAGA | binds |
| ARRRGSGA | no binding |
| YARADDSA | no binding |

| Variant | antigen binding call |
| --- | --- |
| DTTGSSGV | no binding |
| VEAGDDAA | no binding |
| VKGRADLV | no binding |
| DAGRGDGY | no binding |
| YKGRGDGY | binds |
| YKGRGDWY | binds |
| VKGRGVGY | no binding |
| VKGKDVGY | no binding |
| DEGRGDWY | no binding |
| YKGRGVGY | binds |
| YTGTSDWY | no binding |
| VKGRGAGY | binds |
| VEGRGDGY | no binding |
| DKEGGDAS | no binding |
| DKEGGDVA | no binding |
| DTAEDFGV | no binding |
| YKGRGAGY | binds |
| VGGTSDVF | no binding |
| DGGKNDGS | no binding |
| DTKRTAGD | no binding |

| Variant | antigen binding call |
| --- | --- |
| YRRRGYGD | binds |
| YRREGAGD | binds |
| YRRRGAGD | binds |
| YRRRGVGS | binds |
| VTGEDDVA | no binding |
| DEGGTDVD | no binding |
| DRGGDDLV | no binding |
| DARGGDVY | no binding |
| YRRRGDGD | binds |
| YRRRGVGD | binds |
| SEARSDVF | no binding |
| DARGGDWV | no binding |
| DRRGDDGV | no binding |
| ARRGAAGV | no binding |
| YAGGDSGV | no binding |
| YRRGASGV | binds |
| YRRGDSGV | binds |
| YTRGAAGV | no binding |
| DARADSLV | no binding |
